Structures are written as SMILES. Hit rate of the full screen: of about 400,000 compounds, about 1,900 (0.47%) were called active. Roughly 14% stayed inconclusive and do not appear here. The sample holds actives, similar compounds and a random draw of the others, so the mix is not that of the screen. Calls follow the shape of the dose curve; as a rule, active = well fitted cell-killing curve with a large enough effect; inconclusive = small, poorly fitted or top-dose-only effect, or effect the other way; inactive = no such curve, though single readings can be large or run the other way.
Potency is read from the fitted curve at half-maximal effect.

The test can be described thus: Viability Counterscreen for Primary qHTS for Inhibitors of ATXN expression. Also: nearly all actives have a fitted effect of over 40% in size. The settings on record: S2 cells (HEK-293 line with an ATXN2-luciferase reporter) viability, CellTiter-Fluor protease fluorescence, 24 h; series mostly up to 56.7 µM; activity change, negative = cytotoxicity: at the top concentration. An excerpt:
Spinocerebellar ataxia type 2 (SCA2) is a multisystem neurodegenerative disease caused by a dominantly-acting mutation leading to expansion of a polyQ domain in the ataxin-2 protein (ATXN2). SCA2 patients develop progressive ataxia and later lose function in other neuronal systems. Prominent parkinsonian signs develop in some patients. Similar to many neurodegenerative disorders, no symptomatic or disease-modifying treatments are known.
The primary objective of the proposed research is to identify compounds inhibiting ATXN2 expression and to test them for efficacy in SCA2 mouse models. To this end, we have developed a cell-based assay paired with an in vivo mouse model using identical luciferase expression constructs. This approach takes advantage of an ATXN2-luciferase transgene, with the luciferase gene flanked by the upstream and downstream portions of the ATXN2 gene. This primary assay was tested against the NIH Molecular Libraries Small Molecule Repository (MLSMR).
NIH Chemical Genomics Center [NCGC]
NIH Molecular Libraries Probe Centers Network [MLPCN]
Assay Submitter (PI): Daniel Scoles, University of Utah
PROTOCOL TABLE (as described by Inglese J, Shamu CE and Guy RK. 2007)
SEQUENCE No. (e.g., 1, 2, 3, etc.); […] (e.g., Cells, Incubation, Reagent, etc.); VALUE; DESCRIPTION.
1; Cells; 4 uL; white, solid bottom, 1536-well Greiner assay plate.
2; Incubation; 2 hr; 37 degree C in 5% humidified CO2.
3; Compounds; 23 nL; Kalypsis pintool (Wako USA) equipped with a 1536-well pin head.
4; Incubation; 24 hr; 37 degree C in 5% humidified CO2.
5; Reagent; 1 uL; Gly-Phe-7-Amino-4-trifluoromethylcoumarin.
6; Incubation; 30 min; 37 degree C in 5% humidified CO2.
7; Detection; Fluorescence; ViewLux plate reader (PerkinElmer).
8; Reagent; 3 uL; SteadyGlo luciferase solution (Promega).
9; Incubation; 5 min; room temperature.
10; Detection; Luminescence; ViewLux plate reader (PerkinElmer).
NOTES (numbers refer to Sequence numbers above)
1. S2 cells expressing ATXN2-luciferase reporter were suspended in phenol-red free DMEM and dispensed in assay plates using a Multidrop Combi dispenser (Thermo Fisher Scientific).
2. Assay plates were incubated. Evaporation was prevented by covering assay plates with metal lids containing holes to allow gas diffusion.
3. […] Vehicle-only plates, with DMSO being pin-transferred to columns 5-48, were inserted uniformly at the beginning and the end of each library to monitor and record any shifts in assay performance.
5. 125 uM Gly-Phe-7-Amino-4-trifluoromethylcoumarin (MP Biomedicals) working concentration was used at a final concentration of 25 uM.
7. To assess cell viability; the assay plates were read using the ViewLux high-throughput CCD imager (PerkinElmer), wherein single end-point fluorescence measurement was acquired (excitation 405/10; emission 540/25 nm).
8. Detection reagent SteadyGlo Luciferase (Promega) was added to the assay plate.
10. Luminescence is then measured on the ViewLux imager equipped with a clear emission filter using a 2 sec exposure. All screening operations were performed on a fully integrated robotic system (Kalypsys) containing one RX-130 and two RX-90 anthropomorphic robotic arms (Staubli).
Inglese J, Shamu CE and Guy RK, Reporting data from high throughput screening of small molecule libraries, Nature Chemical Biology, 2007, 3(8): 438-441. doi.org/10.1038/nchembio0807-438.
(A counterscreen serves to expose hits that act by an unwanted route or on another target.)
For the compound `Cc1ccc(CNC(=O)CSC2=Nc3ccccc3C3=NC(C)C(=O)N23)cc1` (stereo not given), the “activity change, negative = cytotoxicity” value was -14.2% (inactive).
With `O=C(CCl)Nc1cccc(CP(=O)(c2ccccc2)c2ccccc2)c1`, the Potency was 14.1 µM (active).
Regarding `O=C(CSCc1ccccc1)Nc1ccccc1`, the “activity change, negative = cytotoxicity” value was 25.7% (inactive).
For `NC(Cc1ccccc1)c1csc(Nc2cc(Oc3ccccc3)ncn2)n1` (stereo not given), the Potency is 31.6 µM (active).
For the compound `CCCS(=O)(=O)c1ncc(Cl)c(C(=O)Nc2scc(-c3ccccc3)c2C(=O)OCC)n1`, the Potency is 15.8 µM (active).
As for `COc1ccc(CCNC(=O)c2ccc(-n3c(C)cc4c3CCCC4)cc2)cc1OC`, the “activity change, negative = cytotoxicity” value is -28.8% (inactive).
The same measure, in the same setting: the result for `NC(=O)CSC1=Nc2ccccc2C2=NC(CCC(=O)NCc3ccc(F)cc3)C(=O)N12` (stereo not given) reads -12% (inactive).
Take `C=CC(=O)Nc1ccc(Nc2ccnc(Nc3ccc(N4CCN(C)CC4)cc3)n2)cc1`: the Potency is 14.1 µM (active).
As to `O=C(CC1N=C2c3ccccc3N=C(SCc3cccc(Cl)c3)N2C1=O)NCc1ccc2c(c1)OCO2` (stereo not given), the Potency is 31.6 µM (active).
Regarding `NC(N)=N/N=C/c1ccc(OCc2ccc(Cl)cc2Cl)cc1`, the Potency is 35.5 µM (active).
Take `COc1ccc(C2=Nn3c(nnc3-c3ccccc3OC)SC2)cc1OC1CCCC1`: the Potency is 15.8 µM (active).
Regarding `CCc1ccc2c(c1)C1(NN=C(c3ccccc3)S1)C(=O)N2` (stereo not given), the Potency is 3.16 µM (active).
In the case of `CN(C)CCNC(=O)c1cccc(-c2cnc3c(NC=O)cc(-c4cccc(C(F)(F)F)c4)cn23)c1`, the “activity change, negative = cytotoxicity” value was -0.0438% (inactive).
The same measure, in the same setting: the result for `Cc1nc2ccccc2nc(C)c1=NOCc1ccc(Cl)cc1Cl` reads -14.1% (inactive).
The same measure, in the same setting: the result for `O=C(NCCc1ccccc1)c1cccc(NC(=O)c2ccccc2)c1` reads -24.5% (inactive); that for `COc1ccc(CCNc2ncnc3sc(C(=O)N4CCCC4)c(C)c23)cc1OC`, -4.95% (inactive); that for `CC(C)C(=O)NC(C)c1nnc2n1CCN(Cc1cccc3ncccc13)CC2` (stereo not given), -8.05% (inactive).
Same read-out and setting: the result for `CC(C)(C)C(=O)c1c(N)[nH]c(C(=O)c2ccccc2)c1-c1ccc(F)cc1` reads -33.1% (inactive); that for `COc1ccc(C2(Nc3cccc(F)c3)C(=O)c3ccccc3C2=O)cc1`, -36.9% (inactive).
Regarding `Cc1ccc(-c2ccc(C(=O)N3CCc4nnc(CNC(=O)c5ccccc5)n4CC3)cc2)cc1`, the “activity change, negative = cytotoxicity” value was -15.1% (inactive).
Same read-out and setting: the result for `CCOC(=O)[C@H](CCc1ccccc1)N[C@@H](C)C(=O)N1CC2(C[C@H]1C(=O)O)SCCS2` reads 6.64% (inactive).
`CCOc1ccc(NS(=O)(=O)c2ccc(N)cc2)nn1`: the “activity change, negative = cytotoxicity” value is 17.5% (inactive).
The same measure, in the same setting: the result for `COc1ccc(C(NC(=O)C2CCN(CCCc3ccccc3)CC2)c2cccs2)cc1` (stereo not given) reads 9.97% (inactive); that for `COc1ccccc1C1CN(CCNC(=O)C2=CCCC2)Cc2ccccc2O1` (stereo not given), -8.91% (inactive); that for `O=C(C(=O)N1CCOc2ccc(CN3CCN(Cc4ccccn4)CC3)cc2C1)c1ccccc1`, -15% (inactive).
As to `O=C1CC(c2ccccc2)=NN1c1ccc([N+](=O)[O-])cc1`, the Potency was 21.2 µM (active).
With `C[C@H]1C[C@H]2[C@@H]3CCC4=CC(=O)C=C[C@]4(C)[C@@H]3C(=O)C[C@]2(C)[C@@]1(O)C(=O)CO`, the “activity change, negative = cytotoxicity” value was 3.63% (inactive).
On the same count and under the same terms, the result for `O=C(NC(c1ccc(Cl)cc1)c1cnccn1)C1CCN(Cc2ccc(Cl)cc2)CC1` (stereo not given) reads -23.3% (inactive); that for `CCC1(C2CCN(C(=O)c3cccc(F)c3F)CC2)NC(=O)N(CCc2scnc2C)C1=O` (stereo not given), -14.4% (inactive).
For the compound `Cn1nc(-c2ccccc2)c2cc([N+](=O)[O-])ccc21`, the “activity change, negative = cytotoxicity” value was -7.69% (inactive).
For `Cc1cccc(N2CCN(c3ccc(NC(=O)/C=C\C(=O)O)cc3)CC2)c1`, the “activity change, negative = cytotoxicity” value was -26.1% (inactive).
Still for that read-out and setting: the result for `COc1ccc(Cl)cc1N(CC(=O)N/N=C/c1ccc(OCC(N)=O)cc1)S(C)(=O)=O` reads -14.9% (inactive).
Turning to `COC(=O)c1c(OCc2ccc(F)cc2)cc(=O)n2c1CCN(Cc1ccc3cccnc3c1)CC2`, the “activity change, negative = cytotoxicity” value was -11.1% (inactive).
On the same count and under the same terms, the figure for `CO[C@H]1[C@H](NC(=O)C(C)C)c2ccccc2C12CCN(Cc1cnc(N(C)C)s1)CC2` is -6.13% (inactive).
On the same count and under the same terms, the figure for `CC(C)NC(=O)N1Cc2cc(C(=O)NCC(F)(F)F)nc(-c3cccc(-c4cc5ccccc5o4)c3)c2[C@@H]1CCO` is -37.5% (inactive); for `O=C(/C=C/c1ccc(Cl)cc1)Nc1ccc(Br)cn1` it is -29.4% (inactive).
Same read-out and setting: the result for `O=C1NC(=O)C2C1C(c1ccc([N+](=O)[O-])cc1)=NN2Cc1ccccc1` (stereo not given) reads -21.7% (inactive).
As to `COc1ccccc1-c1nnc2n1N=C(c1ccc(OC(F)F)c(OCC3CC3)c1)CS2`, the “activity change, negative = cytotoxicity” value was -23.3% (inactive).
Still for that read-out and setting: the result for `CC1=Nn2c(nnc2-c2ccccc2)SC1` reads -25% (inactive).
As to `O=C(Nc1cccc2cccnc12)c1ccc2sc([C@H]3C[C@H](O)[C@@H](CO)O3)nc2c1`, the “activity change, negative = cytotoxicity” value is -42% (inactive).
Same read-out and setting: the figure for `S=C(NCCCc1ccccc1)Nc1ccc(Br)cc1` is -11.3% (inactive).
Still for that read-out and setting: the figure for `CN1CCN(c2ccc(NC(=O)c3cc(Cl)c4c(c3)OCCO4)cc2)CC1` is -8.04% (inactive).
On the same count and under the same terms, the result for `COCC(=O)Nc1cc(C(=O)N2CCCC(c3ccccc3)CC2)c2c(c1)nc(-c1ccncc1)n2C` (stereo not given) reads -7.58% (inactive); that for `Cc1ccccc1-c1csc(C(O)c2cccc(Cl)c2)n1` (stereo not given), -18.9% (inactive).
On to `NCCCNC(=S)NCCCN(Cc1ccc(Cl)cc1)c1ccc(Br)cn1`, for which the Potency is 35.5 µM (active).
